Measured values as given in PubChem BioAssay.
Values without a mark were called inactive. How the calls were made is not given here.

Target: Pantothenate synthetase (Mycobacterium tuberculosis (strain ATCC 25618 / H37Rv)) (UniProt P9WIL5)
Assay: Recombinant Mtb pantothenate synthetase (PanC) inhibitors, coupled enzyme, confirmatory (AID 375);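 further: 0% = full reaction with vehicle and 100% = no enzyme background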
Settings: coupled enzyme assay; at 10 µM, hits give high values

Sequence of Pantothenate synthetase (Mycobacterium tuberculosis (strain ATCC 25618 / H37Rv)) (P9WIL5 whole entry, looked up): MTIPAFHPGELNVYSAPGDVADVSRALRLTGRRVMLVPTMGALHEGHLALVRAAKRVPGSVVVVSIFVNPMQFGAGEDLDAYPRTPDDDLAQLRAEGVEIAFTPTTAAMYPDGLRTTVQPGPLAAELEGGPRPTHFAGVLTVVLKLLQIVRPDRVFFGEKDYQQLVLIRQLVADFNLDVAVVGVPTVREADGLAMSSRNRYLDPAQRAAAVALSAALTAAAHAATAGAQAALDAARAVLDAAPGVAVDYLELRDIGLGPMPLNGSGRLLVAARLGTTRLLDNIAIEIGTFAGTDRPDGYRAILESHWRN

`CC(C)(C)n1nnnc1C(c1ccccc1)N1CCc2ccccc2C1` (stereo not given) and `CCN1CCN(C(c2ccc(F)cc2)c2nnnn2Cc2cccs2)CC1` (stereo not given) are the same in inhibition: 0% for the first, 0% for the second.

First: Cc1nc2sc(C#N)c(N)c2c2c1CCCC2
Second: Cc1[nH]c2ccccc2c(=O)c1CN1CCCCC1
The inhibition of the first is higher: 2% for the first, 0% for the second.

`CCOC(=O)C1=C(C)N=c2s/c(=C\c3cccn3C)c(=O)n2C1c1cccc(OC)c1OC` (stereo not given) and `CCN(Cc1nc2cc(OC)c(OC)cc2c(=O)[nH]1)C(=O)c1ccc(S(=O)(=O)N(C)C)cc1` are the same in inhibition: 0% for the first, 0% for the second.

First: CCCN(CCC)CCNS(=O)(=O)c1ccc2c(c1)oc(=O)n2C
Second: CCN(CC)CCn1c(OC)cc(=O)[nH]c1=O
The inhibition of the first is higher: 2% for the first, 0% for the second.

`Cc1ccc(Br)cc1S(=O)(=O)N1CCN(c2ccccc2)CC1` and `Clc1cccc(N2CCN(Cc3nc(-c4ccccc4)no3)CC2)c1` are the same in inhibition: 0% for the first, 0% for the second.

`O=C(CC(SCCO)c1ccc2c(c1)OCO2)c1ccco1` (stereo not given) and `CC1CN(c2nc3ccccc3nc2C(C#N)C(=O)NCc2ccc3c(c2)OCO3)CC(C)O1` (stereo not given) are the same in inhibition: 0% for the first, 0% for the second.

Compared with `O=C(CSc1nnc(-c2ccccc2Br)o1)Nc1cccc2ccccc12`, `O=C(CCCN1C(=O)c2ccccc2C1=O)NCc1cccnc1` is higher in inhibition: 2% for the first, 3% for the second.

`Cc1ccc(-c2nnc(SCC(=O)N3CC(C)CC(C)C3)o2)cc1C` (stereo not given) and `CC1Cc2nc(SCC(N)=O)n(Cc3ccccc3)c(=O)c2S1` (stereo not given) are the same in inhibition: 0% for the first, 0% for the second.

First: CCOC(=O)C1=C[C@]2(CC)CCCN3CCc4c(n1c1ccccc41)[C@@H]32
Second: CCN1CCN(Cc2nc3c(c(=O)n(C)c(=O)n3C)n2CC(=O)c2ccccc2)CC1
The inhibition of the first is higher: 4% for the first, 2% for the second.

Going from `COc1ccccc1CN1CC(C(=O)NCc2cccnc2)CC1=O` (stereo not given) to `COc1ccccc1C(=O)N1CCN=C1SCc1cccnc1`, the inhibition falls from 2% to 0%.

Going from `CC1(C)C(c2ccccc2)=NC(c2ccccc2)N1O` (stereo not given) to `CSc1nnc(-c2ccccc2)n1C`, the inhibition rises from 3% to 7%.

`COc1ccccc1OCCNC(=O)c1cccs1` and `Cc1ccccc1OCCCN1C(=O)C(=O)c2cccc(C)c21` are the same in inhibition: 0% for the first, 0% for the second.

`CCSc1nc(O)c(CC)c(=O)n1C(C)CC` (stereo not given) and `CCCc1cc(C(=O)Nc2sc(C)c(C)c2C(=O)OCC)no1` are the same in inhibition: 3% for the first, 3% for the second.

Compared with `CCSc1nnc2c(n1)OC=Nc1ccc(Br)cc1-2`, `Cc1ccc(Cn2nnc3c(=O)[nH]c(C4CCN(C(=O)c5cccs5)CC4)nc32)cc1` is lower in inhibition: 2% for the first, 0% for the second.

`Cc1ccccc1NC(=O)C1CCN(c2cnccn2)CC1` and `COc1ccccc1C(=O)Nc1ccc(N2CCN(Cc3ccccc3)CC2)cc1` are the same in inhibition: 0% for the first, 0% for the second.

`Fc1ccc(-c2cnc[nH]2)cc1` and `O=C(O)CCC(=O)Nc1nc(-c2ccccc2)cs1` are the same in inhibition: 0% for the first, 0% for the second.

`Oc1ccc(/C=C/c2cc(O)cc(O)c2)cc1` and `Oc1cccc(C=NCc2ccccc2)c1O` are the same in inhibition: 0% for the first, 0% for the second.

Compared with `CN(C1CCS(=O)(=O)C1)S(=O)(=O)c1cccc2nsnc12` (stereo not given), `CCOc1ccc2nc(NC(=O)C(NS(=O)(=O)c3cccs3)C(C)C)sc2c1` (stereo not given) is lower in inhibition: 2% for the first, 0% for the second.

Compared with `COc1cc(-c2nc(S(=O)(=O)c3ccccc3)c(N3CCOCC3)o2)cc(OC)c1OC`, `CCOc1ccccc1NC(=O)CN(c1ccc(C)cc1)S(=O)(=O)c1c(C)noc1C` is higher in inhibition: 8% for the first, 9% for the second.

`Cc1ccc(NC(=O)CCC(=O)O)cc1F` and `CC(C)(C)NCc1cc2ccccc2[nH]c1=O` are the same in inhibition: 0% for the first, 0% for the second.
